Pf apPOL block: Pf-apPOL DNA polymerase inhibition | 0.25% of 210,000 active | Recombinant Pf-apPOL, molecular beacon fluorescence, 1.5 h | inhibition, % at 10 µM
mHTT CaM bind: inhibitors of human mutant huntingtin-calmodulin interaction. AlphaScreen His-mHTT/GST-CaM binding, luminescence. P42858. inhibition, % at 15 µM. 3.6% of 190,000 active;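 also: 0% = both proteins with DMSO and 100% = one protein alone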
* marks the source's active call; other numbers are inactive results; x = not tested or not shown; ! = not confirmed by another sample. In the library only some 3.5% were active in any assay of this set; here they are far more common. Rule as the data show it: active = inhibition above about 50%; inactive = the rest.

SMILES	Pf apPOL block	mHTT CaM bind
CCOc1nccnc1N1CCC(N(C)C(=O)NCc2ccccc2)C1 (stereo not drawn)	-2.0	6.3
CSc1nc2c(sc3ccccc32)c(=O)n1Cc1ccc2c(c1)OCO2	-4.9	2.0
O=C(Nc1ccccc1Cl)c1cc2n(n1)C(C(F)(F)F)CC(c1ccc3c(c1)OCO3)N2 (stereo not drawn)	-4.3	3.0
COc1ccc(N=C2SC(C(=O)O)CC(=O)N2Cc2ccc(F)cc2)cc1 (stereo not drawn)	2.8	-4.0
CCCC(C)C(=O)NCc1ccc(S(N)(=O)=O)cc1 (stereo not drawn)	-0.7	-4.7
O=S(=O)(Cc1ccccc1)Nc1nc2ccccc2s1	2.7	0.0
COCCN1CCCc2ccc(NC(=O)CN3C(=O)c4ccccc4C3=O)cc21	-4.1	11.4
Cc1ccc(-c2nc(C(=O)NCCc3ccc(Cl)cc3)cs2)n1C	-3.0	23.8
Clc1ccc(-c2csc(Nc3ccc4c(c3)OCO4)n2)cc1	-6.7	-5.4
CC1=NN(c2cccc(C(=O)O)c2)C(=O)/C1=C/c1ccc(-c2cc(Cl)ccc2Cl)o1	-3.7	32.0
Cc1ccccc1CNC(=O)C1CCCN(c2cnn(Cc3ccccc3)c(=O)c2)C1 (stereo not drawn)	-5.3	16.1
CC(=O)Nc1cc(C(=O)N2CCN(c3cccc(C)c3)CC2)c2ccc(C)nc2c1	-402.1	68.3*
COc1ccc(-c2cc(C(=O)N3CCCC3c3ccc(F)cc3)no2)cc1 (stereo not drawn)	-0.8	-6.5
Cc1ccnc(NC(c2ccsc2)c2ccc3cccnc3c2O)c1 (stereo not drawn)	-1.1	99.5*
Cc1ccc(C2=NNC(C)(CC(=O)Nc3ccccc3)S2)cc1 (stereo not drawn)	0.8	72.0*
O=C(Cc1csc(NC(=O)NC2CCCCC2)n1)NCCc1ccc(Cl)cc1	-3.2	9.4
Clc1cc(-c2ccccn2)nc(-c2ccccn2)c1	x	75.5*
COc1cc(C=C2Oc3cc(OC(=O)c4cccc([N+](=O)[O-])c4)ccc3C2=O)cc(OC)c1OC	-2.6	6.4
CC(=O)N1CCc2cn(CC(C)C)c3cccc(c23)C1	-2.4	43.7
COc1ccccc1NC(=O)c1cc(S(=O)(=O)NCC2CCCO2)ccc1F (stereo not drawn)	-3.0	-2.0
Cc1ccc(NCC(O)Cn2c(C)c(C)c3ccccc32)cc1C (stereo not drawn)	-1.5	71.0*
Cc1ccc(C(=O)N2CCCC2C(=O)NC(C)C)cc1 (stereo not drawn)	0.1	0.0
Oc1ccc2ccccc2c1CN1CCCCC1	-0.6	x
CN(C)c1ccc(C(=O)N2CCC(COc3ccc(C(=O)NC4CC4)cc3)CC2)cc1	-4.0	21.5
CC(C)(C)c1cc(O)c(C(C)(C)C)cc1O	48.6	12.4
SMILES	Pf apPOL block	mHTT CaM bind
CCC(=O)Nc1ccccc1C(=O)C(=O)O	-9.2	-2.3
CC(=O)c1ccc(NC(=O)c2cc3ccccc3o2)cc1	-1.2	0.0
COc1ccc(CC(=O)Nc2nnc(C3CC(=O)N(c4ccc(OC)cc4)C3)o2)cc1 (stereo not drawn)	-3.7	15.4
CCOCCCNC(=O)c1c[nH]c2ccc(S(=O)(=O)N(C)c3ccc(Cl)cc3)cc2c1=O	-11.1	24.0
COCCCNC(=O)c1cccc(Cl)c1	1.1	-7.7
CC(=O)c1ccc(NC2=C(N3CCCCC3)C(=O)c3ccccc3C2=O)cc1	-12.5	14.0
O=C(c1cccs1)N1CCN(C(=O)C2CCCCC2)CC1	-7.7	x
Cc1ccc(-c2csc(Nc3ccccn3)n2)c(C)c1	-0.6	3.3
Cc1nn(C)cc1CN1CCCCC1c1nncn1-c1ccccc1 (stereo not drawn)	-5.0	2.9
COc1ccccc1C(CC(=O)N1CCCC1)c1ccc2c(c1)OCO2 (stereo not drawn)	2.0	6.0
O=c1c2c(-c3ccccc3)csc2nc2c3ccccc3c(NCc3ccco3)nn12	1.1	100.0*
Cc1ccc(Nc2c([N+](=O)[O-])cc([N+](=O)[O-])c3cccnc23)cc1	-2.2	51.0*
CC1(C)Cc2nc3sc(C(=O)O)c(N)c3cc2CS1	0.5	51.0*
COc1cccc(C(=O)Nc2c3c(nn2-c2ccccc2)CSC3)c1	-1.1	40.0
O=c1oc2c(-c3ccc(Cl)cc3)cc(O)cc2s1	0.1	80.0*
Nc1cc(Cl)c(Oc2cccc(Cl)c2Cl)cc1[N+](=O)[O-]	-2.7	97.0*
CC1CCc2cc(F)cc3c(O)c(C(=O)NCCN4CCOCC4)c(=O)n1c23 (stereo not drawn)	-83.1	26.0
CS(=O)(=O)N1CCC(C(=O)NCCCN2CCN(c3ccccc3)CC2)CC1	-10.4	-13.0
COc1ccc(Cl)cc1NC(=O)CN1C(=O)CC(C)Sc2ccccc21 (stereo not drawn)	-4.0	-0.4
O=c1ccc(-c2ccc(F)cc2)nn1Cc1ccccn1	-12.2	-8.6
CCC(Sc1nc2cc3c(cc2c(=O)n1CCc1ccccc1)OCO3)C(=O)NCCOC (stereo not drawn)	-1.5	5.0
Cc1sc(NC(=O)C(Sc2ccccc2)c2ccccc2)c(C#N)c1C (stereo not drawn)	-3.3	-2.9
O=C(Nc1ccc2c(c1)CCC2)c1ccnc(N2CCNC(c3ccccc3)C2)c1 (stereo not drawn)	-4.4	81.6*
O=C(Cc1ccc(F)cc1)Nc1nnc(C2CC(=O)N(c3ccc(Cl)cc3)C2)o1 (stereo not drawn)	-5.5	67.0*
Cc1ccc(Nc2nccc(C3CCCN(C(=O)c4ccco4)C3)n2)cc1 (stereo not drawn)	-4.6	86.8*
SMILES	Pf apPOL block	mHTT CaM bind
O=C(Nc1ccc(NC(=O)c2cccc(Br)c2)cc1)c1ccccc1	-5.9	-5.7
COc1cccc(NC(=O)CSc2nnc(Cc3ccccc3)n2C)c1	0.5	73.3*
C=CCOc1ccc(/C=C2/SC(=Nc3cccc(C(=O)O)c3)NC2=O)cc1OC	-4.6	58.0*
Cc1cccc2c1NC(=O)C2(c1ccc(O)cc1)c1ccc(O)cc1	-0.2	21.3
CCCn1c(C2CCN(C(=O)Nc3ccc(Cl)cc3)C2)nc2cccnc21 (stereo not drawn)	-8.6	-1.9
NC1=NC(=O)/C(=C/c2ccc(-c3ccccc3[N+](=O)[O-])o2)S1	-11.8	59.0*
O=C1[C@H](Cc2ccccc2)NC/C=C\C[C@H](c2ccc(Cl)cc2)N1Cc1ccc(Cl)cc1	-5.9	98.7*
COc1ccc(C(=O)N2CC(C)N(C(=O)c3ccc(OC)cc3)CC2C)cc1 (stereo not drawn)	-3.5	1.6
CC(=O)Nc1ccc(S(=O)(=O)Nc2ccc(S(=O)(=O)Nc3ccccc3)cc2)cc1	3.6	4.3
CS(=O)(=O)N(Cc1ccc(Cl)cc1)c1ccc(C(=O)Nc2ccc3c(c2)OCO3)cc1	89.3*	7.8
CN(C)CC(O)Cn1c2ccccc2c2ccccc21 (stereo not drawn)	-9.9	0.6
COc1ccc(C2/C=C\CN(Cc3ccco3)[C@@H](C)C(=O)N2Cc2ccc(F)cc2)cc1 (stereo partly drawn)	-6.5	92.8*
CCOc1nc(N=C(N)N)nc2c(C)cccc12	3.0	65.1*
COC(=O)c1c[nH]c2ccccc12	2.6	x
COc1ccc(-c2nc(-c3nnn(-c4ccc(F)cc4)c3C)no2)cc1OC	-4.9	-6.1
Cc1oc(C2CCN(C(=O)CC3CCCCC3)CC2)nc1C(=O)N1CCOCC1	-6.7	2.9
O=C(c1cc(-c2ccc3c(c2)OCO3)nc2ccccc12)N1CCN(c2ncccn2)CC1	0.8	21.0
O=C(NC1CCS(=O)(=O)C1)c1ccc(C(=O)c2ccccc2)cc1 (stereo not drawn)	-9.4	-9.8
COC(=O)c1ccc(-c2csc(NC(=O)Nc3ccc4c(c3)OCO4)n2)cc1	-6.7	-5.5
C[C@H]1[C@@H]2C[C@H]([C@H]3CCCCN31)[C@H](OC(=O)NCc1ccc(Cl)cc1)C2	-7.5	53.0*
COc1ccc(C2NC(=O)NC(C)=C2C(=O)Nc2ccc(F)c(F)c2)cc1OC (stereo not drawn)	65.1*!	-1.0

From PubChem BioAssay
